Drawing on PubChem BioAssay (EPA / NIEHS), this text covers outcome and AC50 for 22 molecules.

Holding throughout (settings): mRNA level, 48 h; actives raise or lower the signal
Read-out in experiment [1]: JUN Transcription Factor, JUN (gene 3725)
In words: LTEA_HepaRG_JUN: Life Technologies and Expression Analysis (LTEA) Assay for JUN Transcription Factor using HepaRG (AID 2283513). The procedure, abridged:
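Cells plated 48 h, medium switched to serum-free induction medium, then dosed 48 h (100 uM top, half-log dilutions, 0.5% DMSO). RNA isolated; JUN measured by qRT-PCR against three housekeeping genes; gain or loss fitted relative to DMSO.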

Read-out in experiment [2]: Lipase C (LIPC), LIPC (gene 3990)
Description: LTEA_HepaRG_LIPC: Life Technologies and Expression Analysis (LTEA) Assay for Lipase C (LIPC) using HepaRG (AID 2283514). The procedure, abridged:
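HepaRG cells, 48 h after plating, treated in duplicate for 48 h in serum-free induction medium over 8 half-log concentrations from 100 uM, 0.5% DMSO. LIPC mRNA by TaqMan qRT-PCR normalized to ACTB/GAPDH/POLR2A; bidirectional fit versus DMSO.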

Read-out in experiment [3]: Lipoprotein lipase (LPL), LPL (gene 4023)
In words: LTEA_HepaRG_LPL: Life Technologies and Expression Analysis (LTEA) Assay for Lipoprotein lipase (LPL) using HepaRG (AID 2283515). In a few lines: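 Differentiated HepaRG cells, plated 48 h, then exposed 48 h in serum-free induction medium to 8 concentrations (top 100 uM, half-log steps) in 0.5% DMSO, duplicate. LPL mRNA measured by qRT-PCR, normalized to ACTB, GAPDH and POLR2A.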

Read-out in experiment [4]: MicroRNA 122 (MIR122), gene 406906
In words: LTEA_HepaRG_MIR122: Life Technologies and Expression Analysis (LTEA) Assay for MicroRNA 122 (MIR122) using HepaRG (AID 2283516). Also: the transcript read is the microRNA miR-122. In a few lines: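 HepaRG plated 48 h, switched to serum-free induction medium, then treated in duplicate for 48 h (100 uM top, half-log steps, 0.5% DMSO vehicle). RNA isolated, qRT-PCR performed, concentration-response fitted both directions relative to DMSO.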

Read-out in experiment [5]: matrix metalloproteinase-10 (MMP10), MMP10 (gene 4319)
Description: LTEA_HepaRG_MMP10: Life Technologies and Expression Analysis (LTEA) Assay for matrix metalloproteinase-10 (MMP10) using HepaRG (AID 2283517). In a few lines: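 Differentiated HepaRG cells in serum-free induction medium exposed 48 h in duplicate to 8-point half-log series up to 100 uM in 0.5% DMSO. mRNA quantified by qRT-PCR, normalised to ACTB, GAPDH, POLR2A; bidirectional fit versus DMSO.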

Read-out in experiment [6]: MYC, MYC (gene 4609)
In words: LTEA_HepaRG_MYC: Life Technologies and Expression Analysis (LTEA) Assay for MYC using HepaRG (AID 2283518). In a few lines: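 HepaRG, ~100,000 cells/well, collagen I; 48 h plating; serum-free induction medium; 48 h dosing, duplicate, 100 uM top, half-log, 0.5% DMSO; total RNA → qRT-PCR MYC; gain/loss fit vs DMSO.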

Read-out in experiment [7]: matrix metalloproteinase-3 (MMP3), MMP3 (gene 4314)
In words: LTEA_HepaRG_MMP3: Life Technologies and Expression Analysis (LTEA) Assay for matrix metalloproteinase-3 (MMP3) using HepaRG (AID 2283519). The procedure, abridged:
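HepaRG cells (~100,000/well) in serum-free induction medium were dosed in duplicate for 48 h with an 8-point half-log series from 100 uM, 0.5% DMSO. MMP3 mRNA was quantified by Fluidigm TaqMan qRT-PCR, normalized to three housekeeping genes.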

Read-out in experiment [8]: Paternally Expressed 10 (PEG10), PEG10 (gene 23089)
In words: LTEA_HepaRG_PEG10: Life Technologies and Expression Analysis (LTEA) Assay for Paternally Expressed 10 (PEG10) using HepaRG (AID 2283520). The procedure, abridged: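 HepaRG, 48 h post-plating → serum-free induction medium → 48 h chemical exposure (duplicate, 8-pt, max 100 uM, half-log, 0.5% DMSO) → lysis in RLT → TaqMan qRT-PCR for PEG10, ACTB/GAPDH/POLR2A normalisation.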

Read-out in experiment [9]: Nuclear factor NF-kappa-B p105 subunit (Homo sapiens) (UniProt P19838)
In words: LTEA_HepaRG_NFKB1: Life Technologies and Expression Analysis (LTEA) Assay for Nuclear Factor Kappa B Subunit 1 (NFKB1) using HepaRG (AID 2283521).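 Also: TaqMan qRT-PCR transcript normalised to ACTB GAPDH and POLR2A housekeeping genes.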 The procedure, abridged:
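Differentiated human HepaRG cells were exposed for 48 h in serum-free induction medium to eight concentrations (top 100 uM, half-log steps, 0.5% DMSO), in duplicate. NFKB1 mRNA was measured by TaqMan qRT-PCR, normalized to ACTB/GAPDH/POLR2A, and fitted bidirectionally against DMSO.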

Read-out in experiment [10]: Protein phosphatase 2A (PPP2R4), PTPA (gene 5524)
In words: LTEA_HepaRG_PPP2R4: Life Technologies and Expression Analysis (LTEA) Assay for Protein phosphatase 2A (PPP2R4) using HepaRG (AID 2283522). In a few lines: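 Readout is PPP2R4 transcript level by microfluidic qRT-PCR after 48 h chemical treatment of human HepaRG liver cells. Concentrations spanned 100 uM downward in half-log steps; gain or loss of signal was fitted relative to DMSO.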

Calls of active or inactive are those of the source. The calls were made as follows: active = hit-call score of the fitted dose curve at least 0.9, where 1 is the maximum; inactive = score below 0.9.

Nuclear factor NF-kappa-B p105 subunit (Homo sapiens), sequence (P19838 whole entry, looked up): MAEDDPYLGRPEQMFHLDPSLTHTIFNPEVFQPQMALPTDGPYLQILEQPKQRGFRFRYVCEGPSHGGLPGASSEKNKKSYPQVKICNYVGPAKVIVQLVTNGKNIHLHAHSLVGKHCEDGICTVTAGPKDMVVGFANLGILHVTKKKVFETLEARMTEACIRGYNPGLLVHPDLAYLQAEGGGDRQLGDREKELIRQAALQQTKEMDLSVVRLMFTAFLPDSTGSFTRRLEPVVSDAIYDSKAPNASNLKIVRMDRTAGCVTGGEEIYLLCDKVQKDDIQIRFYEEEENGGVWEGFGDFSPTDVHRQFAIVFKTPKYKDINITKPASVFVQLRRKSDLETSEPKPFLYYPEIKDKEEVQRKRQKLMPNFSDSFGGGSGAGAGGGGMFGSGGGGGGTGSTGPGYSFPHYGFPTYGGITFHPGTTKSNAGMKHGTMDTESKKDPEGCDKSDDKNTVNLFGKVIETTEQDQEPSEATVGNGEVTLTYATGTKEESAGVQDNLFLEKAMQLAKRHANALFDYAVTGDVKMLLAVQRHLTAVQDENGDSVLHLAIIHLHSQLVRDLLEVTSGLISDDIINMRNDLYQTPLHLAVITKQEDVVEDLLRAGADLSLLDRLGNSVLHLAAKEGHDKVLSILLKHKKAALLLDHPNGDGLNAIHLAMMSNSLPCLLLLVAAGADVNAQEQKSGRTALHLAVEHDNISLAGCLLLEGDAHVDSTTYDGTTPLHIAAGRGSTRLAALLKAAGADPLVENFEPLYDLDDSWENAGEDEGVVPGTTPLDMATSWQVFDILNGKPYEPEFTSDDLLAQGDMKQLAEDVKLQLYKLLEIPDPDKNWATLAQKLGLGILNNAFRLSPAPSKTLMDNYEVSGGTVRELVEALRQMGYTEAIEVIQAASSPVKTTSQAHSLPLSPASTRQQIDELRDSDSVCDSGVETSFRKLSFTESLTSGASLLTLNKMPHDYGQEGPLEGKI

Consider `O=C1CCC(N2C(=O)c3ccccc3C2=O)C(=O)N1` (centres undefined), for which the call in [1], in experiment [2], in experiment [3], in [4], in [5] and in experiment [6] was inactive. Moreover, the molecule was classed as inactive in [7], in [8], in [9] and in experiment [10].

As to `CCCCCCCCCCCCCCCO`, the molecule was classed as inactive in experiment [1], in [2], in experiment [3], in experiment [4], in experiment [5] and in [6]. In addition, the outcome in [7], in [8], in [9] and in experiment [10] was inactive.

Consider `C=CCCCCCCCCC(=O)O`, for which the result in experiment [1], in [2], in [3], in [4], in experiment [5] and in experiment [6] was inactive. Moreover, the outcome in [7], in experiment [8] and in experiment [10] was inactive.

Consider `CCOCCOCCOCCO`, for which the outcome in [1], in experiment [2], in experiment [3], in [4], in [5] and in [6] was inactive. The molecule was called inactive in experiment [7], in experiment [8], in experiment [9] and in experiment [10].

The AC50 is the midpoint of the concentration-response curve, whichever way the signal moves. Regarding `COc1ccc(-n2nc(C(F)F)cc2-c2ccc(S(C)=O)cc2)cc1` (centres undefined), the call in experiment [1], in experiment [2], in experiment [4], in experiment [5], in [6] and in [7] was inactive. Further, the molecule was called inactive in experiment [8], in [9] and in [10]. Besides, the AC50 in experiment [3] was 31.1 µM (active).

As to `CCOc1cccc(-n2cc(C(=O)N3CCN(c4cc(C(=O)O)c5ccccc5c4)CC3)nc2-c2ccc(C)cc2)c1`, the molecule was classed as inactive in experiment [1], in experiment [5], in experiment [6], in [7] and in experiment [9]. Further, the AC50 in [2] is 31.3 µM (active); in experiment [3], 87.1 µM (active); in experiment [4] it was 30.4 µM (active); in experiment [8], 33.2 µM (active); in experiment [10] it was 86.4 µM (active).

`CCCCC(CC)COC(=O)CCCCCCCCC(=O)OCC(CC)CCCC` (centres undefined): the call in experiment [1], in experiment [2], in experiment [3], in [4], in experiment [5] and in experiment [6] was inactive. Also, the molecule was classed as inactive in experiment [7], in [8] and in [10].

As to `O=c1[nH]c2ccc(S(=O)CCN3CCC(Cc4ccc(F)cc4)CC3)cc2o1` (centres undefined), the molecule was called inactive in experiment [1], in experiment [4], in experiment [5], in [7], in experiment [9] and in [10]. In addition, the AC50 in experiment [2] was 82 µM (active); in [3] it was 59.5 µM (active); in experiment [6], 17.3 µM (active); in [8] it was 50 µM (active).

With `COC(=O)c1c(Cl)c(Cl)c(C(=O)OC)c(Cl)c1Cl`, the result in experiment [1], in [2], in [3], in experiment [4], in experiment [5] and in experiment [6] was inactive. The outcome in [7], in [8] and in experiment [10] was inactive.

As to `CC[C@H](C)C(=O)O[C@H]1C[C@@H](C)C=C2C=C[C@H](C)[C@H](CC[C@@H]3C[C@@H](O)CC(=O)O3)[C@H]21`, the molecule was classed as inactive in [1], in [2], in experiment [3], in experiment [4], in [5] and in experiment [6]. The result in [7], in experiment [8] and in experiment [10] was inactive.

For `Cc1[nH]cnc1C[C@H]1CCc2c(C)c3ccccc3n2C1=O`, the AC50 in [1] was 44.5 µM (active); in experiment [2] it was 27.7 µM (active); in experiment [3], 79 µM (active); in [4] it was 14.1 µM (active); in [5] it was 70.1 µM (active); in [6] it was 31.4 µM (active). Besides, the figures for the AC50 in [7], in experiment [8] and in experiment [10] were 77.3 µM (active), 20.8 µM (active) and 73.1 µM (active), respectively.

Take `Oc1ccc2c(c1)-c1ccccc1C2`: the result in experiment [1], in [2], in [4], in [5], in experiment [7] and in [8] was inactive. Moreover, the result in experiment [10] was inactive. Moreover, the AC50 is 25.2 µM (active) in experiment [3] and 33.3 µM (active) in experiment [6].

In the case of `CNS(=O)(=O)c1cc(C(=O)N2CCC(CCN3C4CCC3CC(n3c(C)nc5ccccc53)C4)(c3cccc(F)c3)CC2)c(Cl)cc1F` (centres undefined), the outcome in experiment [1], in [5], in [7] and in experiment [10] was inactive. The AC50 in experiment [2] was 30.1 µM (active); in [3], 18.2 µM (active); in experiment [4], 18.8 µM (active); in experiment [6] it was 26.1 µM (active); in experiment [8], 13.3 µM (active).

As to `CC(C)CC(C)(O)C#CC(C)(O)CC(C)C` (centres undefined), the molecule was classed as inactive in experiment [1], in experiment [2], in experiment [3], in experiment [4], in experiment [5] and in [6]. Further, the molecule was classed as inactive in experiment [7], in experiment [8] and in [10].

On to `CC1(C)C(=O)N(Br)C(=O)N1Br`, for which the molecule was classed as inactive in experiment [1], in experiment [2], in experiment [3], in experiment [4], in experiment [5] and in [6]. Moreover, the outcome in experiment [7], in [8] and in experiment [10] was inactive.

As to `CCn1nc(Cc2ccccc2)cc1C1CCN(C[C@H]2C[C@H](N(C)[C@@H](C(=O)O)C(C)C)C[C@@H]2c2cccc(F)c2)CC1`, the molecule was classed as inactive in experiment [1], in [2], in [4], in [5], in experiment [6] and in experiment [7]. Further, the outcome in [8] and in experiment [10] was inactive. Besides, the AC50 in [3] is 50 µM (active).

Turning to `O=C(O)c1cc(N=Nc2ccc(S(=O)(=O)Nc3ccccn3)cc2)ccc1O`, the molecule was classed as inactive in experiment [1], in [2], in experiment [3], in [4], in [5] and in experiment [6]. The result in experiment [7], in [8] and in experiment [10] was inactive.

Take `CC(C)=CCC/C(C)=C\CO`: the outcome in experiment [1], in [2], in experiment [3], in [4], in experiment [5] and in experiment [6] was inactive. For the same molecule, the molecule was called inactive in [7], in experiment [8] and in [10].

Regarding `Nc1nc2ncc(CNc3ccc(C(=O)N[C@@H](CCC(=O)O)C(=O)O)cc3)nc2c(=O)[nH]1`, the call in [1], in [2], in experiment [3], in [4], in [5] and in [6] was inactive. Besides, the call in experiment [7], in experiment [8] and in experiment [10] was inactive.

For the molecule `CC(C)CCCCCCCOC(=O)CCCCC(=O)OCCCCCCCC(C)C`, the result in experiment [1], in experiment [2], in experiment [3], in experiment [4], in [5] and in experiment [6] was inactive. The molecule was called inactive in experiment [7], in experiment [8] and in experiment [10].

`C1=CCCC=CCCC=CCC1`: the call in experiment [1], in [2], in experiment [3], in experiment [4], in [5] and in experiment [6] was inactive. Further, the result in [7], in [8] and in experiment [10] was inactive.

For `CC(=O)c1ccc2c(c1)[C@H](NC(=O)c1ccc(F)cc1)[C@@H](O)C(C)(C)O2`, the outcome in experiment [1], in experiment [2], in [3], in experiment [4], in [5] and in experiment [6] was inactive. For the same molecule, the molecule was called inactive in [7], in experiment [8] and in [10].
